High-throughput results: PubChem, National Center for Advancing Translational Sciences (NCATS)
Compounds with a hit are over-represented: about 2.5% of the library has one in this group of screens.
Cruzain inh noDet: qHTS Assay for Promiscuous and Specific Inhibitors of Cruzain (without detergent) | Cruzipain (Trypanosoma cruzi), P25779 | purified cruzain, Z-FR-AMC fluorescence, no detergent | Potency, µM, inactives show max response, negative = inhibition, most hits filed as inhibitors | hit rate 2.3% among 200,000 | AID 1476, 2009;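 further: plate controls were enzyme without inhibitor for no effect and buffer without enzyme for full effect; nearly all actives have a fitted effect of over 40% in size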
Target sequence (P25779 123-467 limits assumed): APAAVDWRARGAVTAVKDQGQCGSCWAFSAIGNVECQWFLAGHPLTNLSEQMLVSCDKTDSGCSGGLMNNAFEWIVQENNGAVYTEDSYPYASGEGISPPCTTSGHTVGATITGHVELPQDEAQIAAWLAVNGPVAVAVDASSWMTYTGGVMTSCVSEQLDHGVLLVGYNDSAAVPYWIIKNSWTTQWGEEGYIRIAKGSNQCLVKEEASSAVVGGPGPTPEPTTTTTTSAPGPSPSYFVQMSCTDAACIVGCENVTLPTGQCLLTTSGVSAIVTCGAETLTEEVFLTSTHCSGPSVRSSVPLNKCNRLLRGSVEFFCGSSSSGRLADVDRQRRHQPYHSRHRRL
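Purified cruzain at 1.5 nM, pre-incubated 15 min with compound at room temperature in 100 mM sodium acetate pH 5.5, 5 mM DTT, 0.00005% Triton X-100. Reaction started with 2 uM Z-FR-AMC; AMC fluorescence increase over 60 s gives rate.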
Cruzain Triton: qHTS Assay for Promiscuous and Specific Inhibitors of Cruzain (with detergent) | purified cruzain, Z-FR-AMC fluorescence, 0.01% Triton | Potency, µM, for inactives: max response, negative = inhibition, usual class: inhibitors | hit rate 0.43% among 200,000 | AID 1478, 2009;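 further: plate controls were neutral wells for no effect and buffer without enzyme for full effect; nearly all actives have a fitted effect of over 40% in size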
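Cruzain (1.5 nM) preincubated 15 min at RT with compound in 100 mM sodium acetate pH 5.5, 5 mM DTT, 0.01% Triton X-100. Reaction started with 2 uM Z-FR-AMC; AMC fluorescence (ex 360/em 450 nm) change over 60 s gave rate.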
Active calls of the source: *; ? = inconclusive; ! = repeats disagree. The call rests on the fitted dose curve; in most records, active means well fitted curve in the direction sought with a large enough effect; inconclusive means small, poorly fitted or top-dose-only effect, or another doubt; inactive means no such curve, though single readings can be large; an effect the other way counts as inactive or inconclusive. Potency means the concentration at half of the fitted maximal effect.

SMILES	Cruzain inh noDet	Cruzain Triton
O=C(Oc1ccc2c(=O)c(Oc3ccc4ccccc4c3)coc2c1)c1cncc(Br)c1	3.2µM*	5%
COc1ccccc1C(=O)NC1(C(F)(F)F)C(=O)Nc2c1c(=O)[nH]c(=O)n2CCc1ccccc1 (centres undefined)	4%	0%
OC[C@@H]1CCC[C@H](n2cnc3c(=S)nc[nH]c32)O1	-1%	5%
COC(=O)c1ccc(Nc2nc(-c3ccccc3Cl)nc3ccccc23)cc1	5%	-7%
CC(=O)c1ccc(NC(=O)c2nc(-c3ccccc3)n(-c3ccc(Cl)cc3)n2)cc1	13µM*	-5%
O=C(NC1CCCCC1)c1ccccc1NC(=S)NC(=O)C1CCC1	-12%	2%
COCCn1c(=O)c(-c2ccc(Cl)cc2)nc2cnc(N(C)C)nc21	-8%	-1%
Cc1cc(C)cc(OC(C)C(=O)Nc2nonc2-c2ccc(Br)cc2)c1 (centres undefined)	-4%	-3%
COc1ccc(NC(=O)COCc2cc(-c3ccc4c(c3)OCO4)on2)cc1	2%	-2%
CCOC(=O)c1c(C)[nH]c(C)c1S(=O)(=O)N1CCC(C(=O)NCc2ccc(N(C)C)cc2)CC1	-5%	3%
COc1cc(C(=O)NCC(c2ccc(N(C)C)cc2)N2CCc3ccccc32)cc(OC)c1OC (centres undefined)	?	-4%
COc1ccc(N2CCN(c3oc(Cc4cccc5ccccc45)nc3C#N)CC2)cc1	16µM*	3%
COc1cccc(CNC(=O)C2CCN(S(=O)(=O)c3cn(C)cn3)CC2)c1	5%	2%
Cc1nc(NCc2ccccc2)c2nc(-c3ccccc3)n(CCN3CCOCC3)c2n1	?	-5%
COc1cc(NC(=O)Cn2c(=O)n(C(C)C)c(=O)c3oc4ccccc4c32)cc(OC)c1	18%	-1%
O=C(/C=C/c1ccco1)NC(=S)Nc1nc(-c2ccc(Cl)cc2)cs1	5µM*	-2%
Cc1cccc(Nc2cc(Cl)nc(SCC(=O)O)n2)c1C	3%	4%
CCCC(=O)Nc1ccc(-c2ccc(NC(=O)CCC)cc2)cc1	13µM*	-1%
Cc1ccc([N+](=O)[O-])cc1/C=N/Nc1nnnn1-c1ccccc1	-10%	1%
COc1cccc(Cn2c(=O)n(CCc3ccccc3)c(=O)c3c2c2cc(OC)ccc2n3C)c1	-8%	-2%
COc1ccc(C)cc1NC(=O)C(OC(=O)c1ccc([N+](=O)[O-])o1)c1ccccc1 (centres undefined)	?	-8%
O=C(O)c1cccc(NC(=O)c2cccc(S(=O)(=O)N3CCCCC3)c2)c1	2%	-3%
CN(C)S(=O)(=O)c1cccc(C(=O)C2=C3SC=C(c4ccccc4)N3CC2)c1	25µM*	-4%
Cc1ccc(C(=O)NCC(=O)OCC(=O)c2ccc3c(c2)OCCO3)cc1C	13µM*	13µM*
Cc1ccc(-c2nnc(SCC(=O)N3CCN(c4ccccc4)CC3)o2)cc1	10µM*	-1%
SMILES	Cruzain inh noDet	Cruzain Triton
CCc1ccccc1NC(=O)CSc1nc2c(c(-c3ccco3)c1C#N)CCCC2	-17%	-7%
CCOc1cccc(NC(=O)CSc2nc(C)c3c(c2C#N)CCCC3)c1	7.9µM*	4%
COc1cc(Cl)c(S(=O)(=O)N2CCN(c3c(C)cccc3C)CC2)cc1Cl	20µM*	-3%
CCOC(=O)c1c(-c2ccc(F)cc2)csc1NC(=O)c1c(-c2ccccc2)noc1C	-49%	-5%
CCN(C(=O)Cn1ncc2c(=O)oc3ccccc3c21)c1ccccc1F	-13%	6%
O=C(Nc1ccc2nc(-c3ccco3)c(-c3ccco3)nc2c1)N1CCN(c2ccccn2)CC1	2.5µM*	14µM*
COc1ccccc1NC(=O)Cn1nc(-c2ccc(C)cc2)c2c(c1=O)CCCC2	-1%	-2%
CN(C1CCCCC1)S(=O)(=O)c1ccc2c(c1)c(=O)c(C(=O)NCCc1ccc(Cl)cc1)cn2C	-2%	0%
CCCCOc1ccc(-c2nnn(CC(=O)c3c[nH]c4ccccc34)n2)cc1	7.9µM*	6%
COC(=O)c1ccc(C(NC(=O)OCc2ccccc2)/C(F)=C/[C@@H](C)C(=O)NCc2ccc(-c3ccccc3)cc2)cc1 (some centres undefined)	10µM*	2%
O=C1c2cccc3cccc(c23)C(=O)N1c1nccs1	6%	-4%
COc1ccc(N2C(=O)CSC23C(=O)N(Cc2ccccc2F)c2ccccc23)cc1Cl (centres undefined)	?	-8%
CCOC(=O)c1[nH]c(C)c(CCC(=O)NCc2ccc(N(C)C)cc2)c1C	4%	4%
CC(=O)NCCC(=O)Nc1nc(-c2cccs2)c(-c2cccs2)s1	?	-6%
COc1cccc2c1Oc1ncccc1N(c1ccc(C(=O)NCc3ccccc3Cl)s1)C2	25µM*	-25%
CC(C)C(c1nnnn1C1CCCC1)N1CCc2ccccc21 (centres undefined)	2%	0%
CC(C)CCNC(=O)CCn1c(=O)c2cccn2c2cccnc21	14%	0%
O=C(c1ccc(F)cc1)n1ccc(-c2cnc(-c3ccccc3)s2)n1	6.3µM*	3%
O=C(Cn1c(=O)n(Cc2nc(-c3ccccc3)no2)c(=O)c2cc3c(cc21)OCO3)Nc1ccc(Cl)cc1	10µM*	-4%
COc1ccc([N+](=O)[O-])cc1NS(=O)(=O)c1ccccc1	0%	-7%
Cc1cccc(C)c1NC(=O)c1nc(S(C)(=O)=O)ncc1N(Cc1ccc(F)cc1)Cc1ccco1	-6%	-5%
COc1ccc(Nc2sc(C(=O)c3ccc(Cl)cc3)c(N)c2C(=O)Nc2ccccc2OC)cc1	4µM*	0%
Cn1cccc1/C=N/NC(=O)c1cc(-c2cccs2)nc2ccccc12	-20%	-9%
C[C@@]1(C(NC(=O)c2cccs2)c2ccc(-c3ccccc3)cc2)C[C@H]1C1CCCCC1 (some centres undefined)	4µM*	4%
Cc1ccc2nc(-c3ccc(S(=O)(=O)N4CCOCC4)cc3)cn2c1	-3%	-2%
SMILES	Cruzain inh noDet	Cruzain Triton
C/C(=N/NC(=O)c1cccs1)c1ccc(NC(=O)COc2ccc(Cl)cc2Cl)cc1	?	-7%
CCCCNC(=O)c1cccc(-n2cnc3cccnc32)c1C	6%	-2%
CCCCCCN	2%	4%
COc1ccc(Cl)cc1N/C(N)=N/c1nc(CSc2ccc(C)cc2)cc(=O)[nH]1	?	0%
CC(C)c1ccc(NC(=O)Cn2c(=O)n(Cc3nc(-c4ccccc4)no3)c(=O)c3cc4c(cc32)OCO4)cc1	13µM*	0%
CCOC(=O)c1c(NC(=O)Cc2coc3cc(C)cc(C)c23)sc2c1CCC2	-25%	-1%
Cc1sc(NC(=O)CN(C)C2CCCCC2)nc1-c1ccc2c(c1)CCN2S(=O)(=O)c1ccccc1	32µM*	-5%
Cn1c(=O)n(C)c2cc(N3CCOCC3)c(NC(=O)c3ccc(Cl)cc3)cc21	-1%	0%
CCN1CCN(C(=O)c2ccc3c(c2)N(Cc2ccc(F)cc2)C(=O)c2ccccc2S3(=O)=O)CC1	-9%	1%
Cc1nn(C)c(C)c1CNC(=O)c1cc2n(n1)C(C(F)(F)F)CC(c1cccs1)N2 (centres undefined)	?	-3%
COC(=O)CC1C(C)(C)C(OC(C)=O)C2CC3C4CC(=O)OC(c5ccoc5)[C@]4(C)CCC3[C@@]1(C)C2=O (some centres undefined)	?	1%
CCOC(=O)COc1ccc2nsnc2c1Cl	-4%	-1%
CC(Sc1nnc(NC(=O)c2cc3ccccc3oc2=O)s1)c1ccccc1 (centres undefined)	13µM*	6%
Cc1ccc(/C=N/Nc2nc3ccccc3[nH]2)s1	-24%	-17%
Cc1cccc(NC(=O)CSc2nnc(-c3ccco3)c(-c3ccco3)n2)c1C	7.9µM*	28µM*
O=c1[nH]c(/C=C/c2ccccc2[N+](=O)[O-])nc2ccccc12	0%	-4%
